Records with an inconclusive call do not appear. Entries that show only a call come without a potency. The source made the active and inactive calls. The call rests on the fitted dose curve; in most records, active means well fitted curve in the direction sought with a large enough effect; inconclusive means small, poorly fitted or top-dose-only effect, or another doubt; inactive means no such curve, though single readings can be large; an effect the other way counts as inactive or inconclusive.
Tests used:
[1] = target: Aldehyde dehydrogenase, mitochondrial (Homo sapiens) (UniProt P05091); assay: qHTS for Inhibitors of the Aldehyde Dehydrogenase Family (ALDH2) Primary screen (AID 2061308); further: nearly all actives have a fitted effect of over 55% in size; further: potency means the concentration at half of the fitted maximal effect
[2] = qHTS for Inhibitors of the Aldehyde Dehydrogenase Family (ALDH1A2, ALDH1A3, ALDH2, ALDH3A1) (AID 2061307); further: nearly all actives have a fitted effect of over 50% in size
[3] = target: Retinaldehyde dehydrogenase 3 (Homo sapiens) (UniProt P47895); assay: qHTS for Inhibitors of the Aldehyde Dehydrogenase Family (ALDH1A3) Primary screen (AID 2061315)
[4] = target: Aldehyde dehydrogenase 1A1 (Homo sapiens) (UniProt P00352); assay: qHTS for Inhibitors of the Aldehyde Dehydrogenase Family (ALDH1A1) Confirmatory screens (AID 2061316); further: potency means the concentration at half of the fitted maximal effect; nearly all actives have a fitted effect of over 65% in size
[5] = target: Retinaldehyde dehydrogenase 3 (Homo sapiens) (UniProt P47895); assay: qHTS for Inhibitors of the Aldehyde Dehydrogenase Family (ALDH1A3) Confirmatory screens (AID 2061311); further: nearly all actives have a fitted effect of over 60% in size; further: potency means the concentration at half of the fitted maximal effect
[6] = target: Retinal dehydrogenase 2 (Homo sapiens) (UniProt O94788); assay: qHTS for Inhibitors of the Aldehyde Dehydrogenase Family (ALDH1A2) Confirmation screens (AID 2061314); further: nearly all actives have a fitted effect of over 65% in size

COc1ccc(OC)c(N2C(=O)C(Cl)=C(N3CCCCC3)C2=O)c1
Potency [1]: inactive

CC(O)c1ccc(-c2ccc3ncnc(NCc4nccs4)c3c2)o1 (stereo unspecified)
Potency [2]: inactive | Potency [3]: inactive | Potency [4]: 10.1 µM (active)

CC1(C)OB(c2ccc(O)c3ncc(N4CCNCC4)cc23)OC1(C)C
Potency [1]: inactive

Cc1ccc2nc3sc(C(=O)NCCc4cccnc4)cc3cc2c1
Potency [1]: inactive | Potency [5]: 12.7 µM (active)

COc1cncc(NC(=O)c2cccs2)c1
Potency [1]: inactive | Potency [5]: 11.3 µM (active)

CC(C)N1CCc2c(sc(NC(=O)c3ccccc3)c2-c2nc3ccccc3s2)C1
Potency [1]: 22.4 µM (active) | Potency [5]: inactive

Fc1ccccc1-c1nc(-c2cccc(-c3nn[nH]n3)c2)no1
Potency [1]: inactive

N#Cc1ccc(-c2nc3ccccc3s2)cc1
Potency [1]: inactive

O=C(NO)c1cnc(N2CCN(S(=O)(=O)c3ccc4ccccc4c3)CC2)nc1
Potency [1]: inactive

Cc1ccnc(NC(=S)N2CCC(c3cccc(C(F)(F)F)c3)CC2)c1
Potency [1]: inactive

O=[S+]([O-])(Nc1nccs1)c1ccc(NCc2cc(F)cc(Cl)c2O)cc1
Potency [1]: inactive | Potency [5]: inactive | Potency [6]: inactive | Potency [3]: inactive

COc1ccc2nc(-c3cccc(NC(C)=O)c3)sc2c1
Potency [1]: inactive

Cn1cc(CCn2cnc(-c3cnn(C)c3)c2-c2ccc(C#N)cc2)cn1
Potency [1]: inactive

N#Cc1nc(NCC(F)F)c2ncn(-c3cccc(Cl)c3)c2n1
Potency [1]: inactive

Oc1ccc(COCc2ccc(F)cc2)c2cccnc12
Potency [1]: inactive | Potency [5]: 10.1 µM (active)

CN1CCN(c2ccc(Nc3c4ccccc4nc4ccccc34)cc2)CC1
Potency [1]: inactive

COc1ccc2nc(-c3cccc(C)c3)sc2c1
Potency [1]: inactive

Reference: PubChem BioAssay (NCATS)
